Measured values reported in ChEMBL document CHEMBL1961873, “Compounds: GSK PKIS; Assays: Nanosyn kinase panel” (2012).

Assays:
[1] = target: High affinity nerve growth factor receptor (Homo sapiens) (UniProt P04629); settings: at 1 µM;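 note: each value is the mean percent inhibition of TRKA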
[2] = target: BDNF/NT-3 growth factors receptor (Homo sapiens) (UniProt Q16620); settings: at 0.1 µM
[3] = target: BDNF/NT-3 growth factors receptor (Homo sapiens) (UniProt Q16620); settings: at 1 µM
[4] = target: NT-3 growth factor receptor (Homo sapiens) (UniProt Q16288); settings: at 0.1 µM
NT-3 growth factor receptor (Homo sapiens), sequence (Q16288 32-839 limits assumed): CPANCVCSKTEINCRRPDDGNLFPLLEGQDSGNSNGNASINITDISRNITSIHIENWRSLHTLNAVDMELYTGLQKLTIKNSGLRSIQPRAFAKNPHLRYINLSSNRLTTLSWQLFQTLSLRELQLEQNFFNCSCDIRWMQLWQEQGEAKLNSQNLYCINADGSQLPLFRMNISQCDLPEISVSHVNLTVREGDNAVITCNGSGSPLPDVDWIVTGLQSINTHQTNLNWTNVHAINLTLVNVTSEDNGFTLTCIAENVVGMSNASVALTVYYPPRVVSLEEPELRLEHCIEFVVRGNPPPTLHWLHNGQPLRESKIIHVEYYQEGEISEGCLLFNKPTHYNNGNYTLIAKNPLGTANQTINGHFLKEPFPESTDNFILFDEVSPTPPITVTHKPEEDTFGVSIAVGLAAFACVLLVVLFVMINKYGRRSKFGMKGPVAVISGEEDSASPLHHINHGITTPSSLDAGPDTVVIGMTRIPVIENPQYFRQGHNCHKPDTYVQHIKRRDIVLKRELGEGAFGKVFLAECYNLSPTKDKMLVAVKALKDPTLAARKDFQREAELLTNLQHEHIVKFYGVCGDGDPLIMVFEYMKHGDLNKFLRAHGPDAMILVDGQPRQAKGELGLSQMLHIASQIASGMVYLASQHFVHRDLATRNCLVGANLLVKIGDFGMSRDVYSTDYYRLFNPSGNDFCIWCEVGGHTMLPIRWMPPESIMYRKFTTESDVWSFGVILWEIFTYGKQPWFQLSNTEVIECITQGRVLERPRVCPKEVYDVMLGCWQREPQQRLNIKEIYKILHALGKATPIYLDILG

[5] = target: NT-3 growth factor receptor (Homo sapiens) (UniProt Q16288); settings: at 1 µM
[6] = target: T1, Tyrosine-protein kinase TXK (Homo sapiens) (UniProt P42681); settings: at 0.1 µM
T1 sequence (whole entry): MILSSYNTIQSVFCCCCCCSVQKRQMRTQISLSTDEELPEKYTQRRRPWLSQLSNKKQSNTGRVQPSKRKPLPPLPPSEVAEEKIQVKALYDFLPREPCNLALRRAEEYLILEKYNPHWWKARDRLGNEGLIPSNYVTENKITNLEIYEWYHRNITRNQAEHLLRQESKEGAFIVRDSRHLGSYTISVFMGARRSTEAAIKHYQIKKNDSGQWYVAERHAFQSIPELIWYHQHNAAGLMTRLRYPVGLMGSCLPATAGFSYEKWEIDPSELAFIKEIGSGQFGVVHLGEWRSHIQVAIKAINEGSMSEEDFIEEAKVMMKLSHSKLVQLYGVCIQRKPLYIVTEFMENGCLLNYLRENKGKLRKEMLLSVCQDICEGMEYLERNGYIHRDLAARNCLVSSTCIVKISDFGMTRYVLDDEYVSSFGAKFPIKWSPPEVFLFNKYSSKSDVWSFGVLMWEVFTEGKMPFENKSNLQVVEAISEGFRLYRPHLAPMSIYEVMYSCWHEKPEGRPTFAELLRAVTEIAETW

[7] = target: T1, Tyrosine-protein kinase TXK (Homo sapiens); settings: at 1 µM
[8] = target: Non-receptor tyrosine-protein kinase TYK2 (Homo sapiens) (UniProt P29597); settings: at 0.1 µM;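 note: each value is a mean of the inhibition readings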
[9] = target: T2, Dual specificity protein kinase TTK (Homo sapiens) (UniProt P33981); settings: at 1 µM;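 note: reported figures are mean TTK inhibition at 1 µM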
T2 sequence (whole entry): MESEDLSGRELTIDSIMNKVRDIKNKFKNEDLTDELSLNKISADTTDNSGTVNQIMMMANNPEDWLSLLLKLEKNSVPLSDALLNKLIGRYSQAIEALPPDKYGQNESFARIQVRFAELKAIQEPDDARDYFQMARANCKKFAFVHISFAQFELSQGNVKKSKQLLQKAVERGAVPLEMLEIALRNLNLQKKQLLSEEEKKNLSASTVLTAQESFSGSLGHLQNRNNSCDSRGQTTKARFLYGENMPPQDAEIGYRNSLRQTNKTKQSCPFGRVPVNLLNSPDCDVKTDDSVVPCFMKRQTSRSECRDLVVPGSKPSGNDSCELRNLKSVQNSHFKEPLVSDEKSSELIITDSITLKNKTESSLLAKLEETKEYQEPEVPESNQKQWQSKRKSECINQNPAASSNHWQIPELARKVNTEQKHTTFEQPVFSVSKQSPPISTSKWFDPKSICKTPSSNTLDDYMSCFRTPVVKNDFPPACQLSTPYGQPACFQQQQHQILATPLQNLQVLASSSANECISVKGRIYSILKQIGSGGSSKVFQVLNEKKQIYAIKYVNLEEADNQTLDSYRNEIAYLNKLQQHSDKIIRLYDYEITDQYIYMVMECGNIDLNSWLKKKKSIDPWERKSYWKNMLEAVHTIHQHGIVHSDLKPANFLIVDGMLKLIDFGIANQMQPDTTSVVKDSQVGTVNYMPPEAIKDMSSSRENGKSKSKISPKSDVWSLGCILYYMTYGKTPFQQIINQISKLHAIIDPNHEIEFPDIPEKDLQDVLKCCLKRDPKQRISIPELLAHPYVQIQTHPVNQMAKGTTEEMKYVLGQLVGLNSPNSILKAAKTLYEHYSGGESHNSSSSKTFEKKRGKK

[10] = target: T3, Aurora kinase A (Homo sapiens) (UniProt O14965); settings: at 0.1 µM
T3 sequence (whole entry): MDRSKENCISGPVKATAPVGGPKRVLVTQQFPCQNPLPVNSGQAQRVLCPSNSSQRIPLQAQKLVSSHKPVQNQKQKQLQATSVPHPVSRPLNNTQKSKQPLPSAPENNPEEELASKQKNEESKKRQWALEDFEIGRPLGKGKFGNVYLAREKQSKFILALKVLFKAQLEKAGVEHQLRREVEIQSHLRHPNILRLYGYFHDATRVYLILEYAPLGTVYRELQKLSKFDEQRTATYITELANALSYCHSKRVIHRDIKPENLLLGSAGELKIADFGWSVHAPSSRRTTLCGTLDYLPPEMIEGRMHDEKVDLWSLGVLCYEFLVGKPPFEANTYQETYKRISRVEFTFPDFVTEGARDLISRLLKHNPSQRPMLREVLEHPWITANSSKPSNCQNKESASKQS

[11] = target: T3, Aurora kinase A (Homo sapiens); settings: at 1 µM
[12] = target: Aurora kinase B (Homo sapiens) (UniProt Q96GD4); settings: at 0.1 µM
Aurora kinase B (Homo sapiens), sequence (Q96GD4 whole entry): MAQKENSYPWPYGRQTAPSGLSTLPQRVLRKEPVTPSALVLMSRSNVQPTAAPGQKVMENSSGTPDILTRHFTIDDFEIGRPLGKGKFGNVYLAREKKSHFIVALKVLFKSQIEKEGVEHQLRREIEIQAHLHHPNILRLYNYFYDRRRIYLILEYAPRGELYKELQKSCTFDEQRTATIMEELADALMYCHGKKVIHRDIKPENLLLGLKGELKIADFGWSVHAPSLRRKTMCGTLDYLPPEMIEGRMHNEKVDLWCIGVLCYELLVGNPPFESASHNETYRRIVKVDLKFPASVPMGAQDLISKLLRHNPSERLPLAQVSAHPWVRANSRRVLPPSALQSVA

[13] = target: Aurora kinase B (Homo sapiens) (UniProt Q96GD4); settings: at 1 µM
[14] = target: T4, Aurora kinase C (Homo sapiens) (UniProt Q9UQB9); settings: at 0.1 µM
T4 sequence (whole entry): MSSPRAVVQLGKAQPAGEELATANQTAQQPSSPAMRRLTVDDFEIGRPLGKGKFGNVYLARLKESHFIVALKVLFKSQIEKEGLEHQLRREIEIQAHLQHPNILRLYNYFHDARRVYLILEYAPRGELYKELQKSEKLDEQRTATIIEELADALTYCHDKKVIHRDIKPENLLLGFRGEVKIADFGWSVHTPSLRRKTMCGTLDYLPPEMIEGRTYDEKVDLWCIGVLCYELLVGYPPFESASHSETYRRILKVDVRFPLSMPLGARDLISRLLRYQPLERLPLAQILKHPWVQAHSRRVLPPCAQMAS

[15] = target: T4, Aurora kinase C (Homo sapiens); settings: at 1 µM
[16] = target: Serine/threonine-protein kinase 10 (Homo sapiens) (UniProt O94804); settings: at 0.1 µM
Serine/threonine-protein kinase 10 (Homo sapiens), sequence (O94804 whole entry, looked up): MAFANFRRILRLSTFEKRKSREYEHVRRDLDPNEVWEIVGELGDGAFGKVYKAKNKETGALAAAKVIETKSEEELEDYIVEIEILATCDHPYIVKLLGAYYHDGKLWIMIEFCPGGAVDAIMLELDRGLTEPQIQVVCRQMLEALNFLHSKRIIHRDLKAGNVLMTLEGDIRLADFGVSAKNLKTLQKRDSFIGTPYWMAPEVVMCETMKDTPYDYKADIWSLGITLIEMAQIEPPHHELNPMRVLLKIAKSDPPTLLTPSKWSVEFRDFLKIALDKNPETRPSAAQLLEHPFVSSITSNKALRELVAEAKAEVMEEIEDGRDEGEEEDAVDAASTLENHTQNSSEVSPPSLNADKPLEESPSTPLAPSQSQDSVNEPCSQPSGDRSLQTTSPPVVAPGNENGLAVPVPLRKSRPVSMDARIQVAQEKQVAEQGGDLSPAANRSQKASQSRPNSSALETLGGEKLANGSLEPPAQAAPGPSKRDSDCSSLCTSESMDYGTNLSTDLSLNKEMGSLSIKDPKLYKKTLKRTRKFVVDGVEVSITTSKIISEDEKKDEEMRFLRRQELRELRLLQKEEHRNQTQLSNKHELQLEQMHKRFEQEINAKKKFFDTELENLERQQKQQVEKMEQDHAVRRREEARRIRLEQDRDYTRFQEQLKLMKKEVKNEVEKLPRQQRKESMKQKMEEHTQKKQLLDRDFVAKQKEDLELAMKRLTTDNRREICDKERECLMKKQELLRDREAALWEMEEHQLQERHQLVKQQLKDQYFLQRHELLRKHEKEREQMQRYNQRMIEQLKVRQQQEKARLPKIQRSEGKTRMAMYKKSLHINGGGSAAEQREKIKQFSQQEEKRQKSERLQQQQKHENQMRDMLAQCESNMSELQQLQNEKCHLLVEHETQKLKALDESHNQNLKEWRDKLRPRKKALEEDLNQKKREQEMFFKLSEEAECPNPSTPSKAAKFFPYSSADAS

[17] = target: Serine/threonine-protein kinase 10 (Homo sapiens) (UniProt O94804); settings: at 1 µM
[18] = target: T5, Mitogen-activated protein kinase kinase kinase kinase 2 (Homo sapiens) (UniProt Q12851); settings: at 0.1 µM
T5 sequence (whole entry): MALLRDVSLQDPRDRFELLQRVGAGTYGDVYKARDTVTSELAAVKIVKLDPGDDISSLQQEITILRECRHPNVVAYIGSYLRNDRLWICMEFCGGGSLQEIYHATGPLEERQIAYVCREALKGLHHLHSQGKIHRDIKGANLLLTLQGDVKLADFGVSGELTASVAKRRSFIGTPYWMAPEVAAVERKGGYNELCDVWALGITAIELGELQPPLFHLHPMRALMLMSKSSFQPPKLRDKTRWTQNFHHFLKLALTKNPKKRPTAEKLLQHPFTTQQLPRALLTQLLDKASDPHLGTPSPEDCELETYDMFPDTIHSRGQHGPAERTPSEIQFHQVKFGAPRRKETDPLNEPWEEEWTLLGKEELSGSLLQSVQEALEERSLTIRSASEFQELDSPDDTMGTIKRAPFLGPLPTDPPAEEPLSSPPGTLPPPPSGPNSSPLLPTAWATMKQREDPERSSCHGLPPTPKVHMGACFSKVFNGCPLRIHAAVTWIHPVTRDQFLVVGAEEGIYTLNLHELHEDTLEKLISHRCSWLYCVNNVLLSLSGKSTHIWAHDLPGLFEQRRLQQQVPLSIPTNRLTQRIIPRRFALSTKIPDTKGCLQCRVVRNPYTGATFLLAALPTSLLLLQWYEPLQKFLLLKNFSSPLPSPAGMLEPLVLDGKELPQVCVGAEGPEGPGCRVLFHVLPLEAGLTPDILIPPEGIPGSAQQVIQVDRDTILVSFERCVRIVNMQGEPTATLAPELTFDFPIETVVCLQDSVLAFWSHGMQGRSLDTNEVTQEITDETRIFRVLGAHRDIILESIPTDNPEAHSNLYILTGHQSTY

[19] = target: T5, Mitogen-activated protein kinase kinase kinase kinase 2 (Homo sapiens); settings: at 1 µM
[20] = target: Mitogen-activated protein kinase kinase kinase kinase 4 (Homo sapiens) (UniProt O95819); settings: at 0.1 µM
Mitogen-activated protein kinase kinase kinase kinase 4 (Homo sapiens), sequence (O95819 2-1239 limits assumed): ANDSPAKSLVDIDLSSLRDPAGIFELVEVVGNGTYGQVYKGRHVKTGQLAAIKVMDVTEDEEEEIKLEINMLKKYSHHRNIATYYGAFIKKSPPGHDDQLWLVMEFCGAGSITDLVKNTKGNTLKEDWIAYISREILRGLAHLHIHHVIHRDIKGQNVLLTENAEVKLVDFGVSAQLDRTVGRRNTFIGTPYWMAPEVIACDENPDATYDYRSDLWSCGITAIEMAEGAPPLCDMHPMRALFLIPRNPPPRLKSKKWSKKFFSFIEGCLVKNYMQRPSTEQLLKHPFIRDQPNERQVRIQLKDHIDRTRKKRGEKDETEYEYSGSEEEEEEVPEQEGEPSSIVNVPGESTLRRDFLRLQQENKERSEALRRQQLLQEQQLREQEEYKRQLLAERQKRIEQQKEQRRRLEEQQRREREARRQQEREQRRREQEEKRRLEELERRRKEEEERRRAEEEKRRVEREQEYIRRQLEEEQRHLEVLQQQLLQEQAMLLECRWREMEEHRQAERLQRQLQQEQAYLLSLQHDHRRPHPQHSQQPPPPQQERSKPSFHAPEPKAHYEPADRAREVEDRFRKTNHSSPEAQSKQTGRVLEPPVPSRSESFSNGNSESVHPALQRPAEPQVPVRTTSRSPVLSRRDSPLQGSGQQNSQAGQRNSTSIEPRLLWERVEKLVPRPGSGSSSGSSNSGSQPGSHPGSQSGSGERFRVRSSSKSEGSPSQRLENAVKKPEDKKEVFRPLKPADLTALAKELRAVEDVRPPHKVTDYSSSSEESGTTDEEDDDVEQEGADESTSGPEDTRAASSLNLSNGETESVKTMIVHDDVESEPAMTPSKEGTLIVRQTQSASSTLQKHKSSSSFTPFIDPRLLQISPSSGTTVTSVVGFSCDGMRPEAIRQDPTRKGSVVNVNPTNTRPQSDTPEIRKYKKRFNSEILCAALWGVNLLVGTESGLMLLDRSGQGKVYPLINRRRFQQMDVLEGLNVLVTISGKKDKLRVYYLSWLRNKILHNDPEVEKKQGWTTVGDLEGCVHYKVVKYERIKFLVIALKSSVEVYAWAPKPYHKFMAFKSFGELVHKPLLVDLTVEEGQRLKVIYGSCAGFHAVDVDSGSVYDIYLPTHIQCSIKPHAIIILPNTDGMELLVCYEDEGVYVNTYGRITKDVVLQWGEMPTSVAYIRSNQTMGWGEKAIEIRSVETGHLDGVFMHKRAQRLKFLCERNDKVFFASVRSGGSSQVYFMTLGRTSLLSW

High affinity nerve growth factor receptor (Homo sapiens), sequence (P04629 33-796 limits assumed): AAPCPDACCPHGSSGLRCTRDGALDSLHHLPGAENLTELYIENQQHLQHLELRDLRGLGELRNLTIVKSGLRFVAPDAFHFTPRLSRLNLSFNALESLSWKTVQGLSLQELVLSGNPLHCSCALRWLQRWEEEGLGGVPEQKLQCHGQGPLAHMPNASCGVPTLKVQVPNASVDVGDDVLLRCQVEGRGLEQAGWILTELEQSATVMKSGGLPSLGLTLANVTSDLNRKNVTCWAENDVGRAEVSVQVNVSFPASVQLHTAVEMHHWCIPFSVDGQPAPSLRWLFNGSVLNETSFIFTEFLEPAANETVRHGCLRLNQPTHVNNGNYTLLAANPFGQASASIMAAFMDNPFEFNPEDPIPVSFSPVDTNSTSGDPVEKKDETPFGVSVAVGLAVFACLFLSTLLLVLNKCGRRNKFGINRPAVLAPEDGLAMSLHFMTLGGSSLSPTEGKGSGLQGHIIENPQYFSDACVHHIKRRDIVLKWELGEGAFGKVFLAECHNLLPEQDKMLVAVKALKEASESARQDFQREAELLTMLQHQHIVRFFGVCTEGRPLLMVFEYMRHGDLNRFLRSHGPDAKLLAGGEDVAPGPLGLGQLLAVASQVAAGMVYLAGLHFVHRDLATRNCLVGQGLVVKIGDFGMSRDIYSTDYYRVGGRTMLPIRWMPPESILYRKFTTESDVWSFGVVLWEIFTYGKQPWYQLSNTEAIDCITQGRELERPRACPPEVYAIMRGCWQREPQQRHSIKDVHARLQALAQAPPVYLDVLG
BDNF/NT-3 growth factors receptor (Homo sapiens), sequence (Q16620 32-822 limits assumed): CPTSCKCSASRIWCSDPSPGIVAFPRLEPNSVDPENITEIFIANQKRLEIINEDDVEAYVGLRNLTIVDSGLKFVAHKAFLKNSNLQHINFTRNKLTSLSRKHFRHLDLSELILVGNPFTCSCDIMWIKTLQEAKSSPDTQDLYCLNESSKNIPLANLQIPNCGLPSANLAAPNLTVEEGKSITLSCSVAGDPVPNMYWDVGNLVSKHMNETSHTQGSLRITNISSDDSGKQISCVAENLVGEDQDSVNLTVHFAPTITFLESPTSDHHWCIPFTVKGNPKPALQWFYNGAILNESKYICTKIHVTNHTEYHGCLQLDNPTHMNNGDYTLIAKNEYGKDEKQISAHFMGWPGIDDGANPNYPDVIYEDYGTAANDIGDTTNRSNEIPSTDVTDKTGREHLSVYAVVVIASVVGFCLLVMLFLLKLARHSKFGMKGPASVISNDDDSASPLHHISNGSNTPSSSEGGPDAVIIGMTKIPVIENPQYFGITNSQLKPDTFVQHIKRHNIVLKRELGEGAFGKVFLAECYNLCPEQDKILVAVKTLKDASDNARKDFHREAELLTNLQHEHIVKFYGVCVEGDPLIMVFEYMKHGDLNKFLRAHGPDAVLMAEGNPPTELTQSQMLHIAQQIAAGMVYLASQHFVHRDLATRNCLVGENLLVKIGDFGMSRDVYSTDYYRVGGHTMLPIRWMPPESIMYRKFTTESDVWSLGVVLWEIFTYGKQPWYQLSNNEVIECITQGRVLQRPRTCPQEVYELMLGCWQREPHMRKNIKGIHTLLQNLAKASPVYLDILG

Structure (SMILES) | inhibition [1] [%] | inhibition [2] [%] | inhibition [3] [%] | inhibition [4] [%] | inhibition [5] [%] | inhibition [6] [%] | inhibition [7] [%] | inhibition [8] [%] | inhibition [9] [%] | inhibition [10] [%] | inhibition [11] [%] | inhibition [12] [%] | inhibition [13] [%] | inhibition [14] [%] | inhibition [15] [%] | inhibition [16] [%] | inhibition [17] [%] | inhibition [18] [%] | inhibition [19] [%] | inhibition [20] [%]
CN(C)C(=O)O[C@H]1CN[C@H](C#Cc2cc3ncnc(Nc4ccc(OCc5cccc(F)c5)c(Cl)c4)c3s2)C1 | 0.1 | 1.92 | 2.03 | 1.38 | 2.78 | 2.86 | 4.84 | -7.95 | 6.07 | 1.25 | 9.61 | 3.92 | 7.39 | 2.15 | 8.8 | 4.18 | 8.61 | 0.82 | 2.78 | 3.45
CCS(=O)(=O)c1ccc(OC)c(Nc2ncc(-c3cccc(OC)c3)o2)c1 | 30.9 | 7.72 | 43.5 | 11.7 | 49.3 | 14.5 | 53.4 | -5.06 | 7.02 | 4.52 | 34.5 | 2.15 | 5.4 | 1.61 | 14.6 | 4.31 | 8.64 | 1.39 | 6.14 | 4.46
Oc1cccc(-c2nc(-c3ccccc3)[nH]c2-c2ccncc2)c1 | 5.31 | 3.82 | 5.72 | 4.99 | 7.3 | 3.28 | 13.8 | -1.97 | 12.4 | 2.96 | 4.61 | 3.38 | 8.4 | 2.05 | -2.07 | 4.37 | 16.6 | 0.57 | 4.27 | 4.05
Cc1cc(Cl)cc2c1NC(=O)C2=NNc1ccc(S(N)(=O)=O)cc1 | 2.26 | 1.15 | 4.46 | 1.2 | 3.59 | 2.77 | 3.71 | -5.56 | 9.15 | 1.75 | 4.36 | 4.55 | 6.64 | 2.52 | -3.99 | 1.5 | 7.34 | 1 | 0.54 | 12.7
NS(=O)(=O)c1ccc(N/N=C2\C(=O)Nc3ccc(Cl)cc32)cc1 | 17.9 | 5.72 | 34.7 | 9.02 | 42.3 | 3.22 | 4.96 | -4.4 | 45.1 | 3.86 | 26.8 | 3.68 | 6.25 | 1.97 | 5.64 | 6.82 | 6.74 | 0.49 | 3.26 | 25.7
N#Cc1cccc(Nc2nccc(-c3cnn4ncccc34)n2)c1 | 65.7 | 24.3 | 75.3 | 28.2 | 87.5 | 5.32 | 24.4 | -4.17 | 35 | 11.3 | 74.5 | 19.3 | 64 | 18.5 | 96.7 | 5.05 | 15.8 | 11 | 45.8 | 19.3
COc1cc2ncnc(Nc3ccc4c(cnn4Cc4ccccc4)c3)c2cc1OC | 2.18 | 2.13 | 3.38 | 1.5 | 2.59 | 0.73 | 4.56 | -1.09 | 13.2 | 1.22 | 7.82 | 3.48 | 15 | 1.9 | 23.7 | 0.29 | 14.2 | 1.57 | 1.51 | 8.32
CC(C)c1ccc(Nc2nccc(-c3cnn4ncccc34)n2)cc1 | 7.94 | 2.01 | 6.18 | 3.36 | 9.1 | 1.69 | 3.04 | -0.82 | 22.2 | 6.2 | 65.8 | 7.65 | 43.1 | 5.11 | 74.6 | 3.13 | 8.29 | 1.97 | 23.4 | 4.8
CN(c1ccc(NC(=O)Nc2ccc(OC(F)(F)F)cc2)cc1)c1ccnc(Nc2cccc(S(N)(=O)=O)c2)n1 | 90.5 | 34.7 | 82.6 | 30.1 | 87.1 | -0.18 | 8.63 | -1.91 | 6.4 | 7.93 | 76.8 | 63.9 | 79 | 30.7 | 96.5 | 26 | 70.4 | 18.4 | 69.5 | 24.4
Nc1nccc(C#Cc2cncnc2Nc2ccc(OCc3cccc(F)c3)c(Cl)c2)n1 | 9.29 | 3.48 | 11.3 | 2.67 | 9.94 | 3.85 | 8.58 | -3.29 | 14.2 | 1.06 | 15.2 | 5.2 | 13.2 | 3.04 | 10.1 | 5.76 | 11.4 | 1.38 | -0.42 | 6.33
CN(C)c1cc2c(Nc3ccc4c(cnn4Cc4ccccc4)c3)ncnc2cn1 | 1.97 | 1.16 | 0.6 | 2.13 | 1.66 | 3.19 | 4.31 | -2.71 | 6.41 | -1.73 | 12.8 | -0.85 | 8.49 | 2.76 | 27.6 | 6.27 | 13.9 | 0.85 | 0.49 | 2.93
Cc1ccc(C(=O)NC2CC2)cc1-c1ccc2[nH]ncc2c1 | -1.16 | -1.91 | -0.53 | -1.71 | 0.33 | -2.22 | 0.71 | 0.52 | -6.13 | -3.2 | -1.72 | -2.69 | -0.44 | -3.29 | 0.5 | -0.03 | -1.42 | -1.74 | 5.05 | -2.51
Cc1cc(O)cc(C)c1/C=C/c1cncc(C(=O)N(C)C)c1 | 2.43 | 1.59 | 0.08 | 2.73 | 1.59 | 2.92 | 3.74 | -1.5 | 4.52 | 2.58 | 13.3 | 7.28 | 14.7 | 3.08 | 2.63 | 3.87 | 7.88 | 2.39 | 6.67 | 6.12
